Where “and” joins values, the source holds several entries; their conditions need not be identical. Equal values may be shown once. The campaign covered roughly 320,000 compounds. About 2,200 (0.69%) were called active. Rule as the data show it: active = inhibition above about 43%; inactive = the rest. Many of the other results were omitted from the sample, so actives are more common in it than they were. Some structures have more than one record in an assay (separate samples or runs), and their calls can disagree.
The molecules below were run against Prolyl endopeptidase-like (Homo sapiens) (UniProt Q4J6C6) (assay: PREPL enzyme inhibitors, primary screen, biochemical, fluorescence polarization (AID 2751;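 also: 0% = enzyme with DMSO and 100% = wells lacking enzyme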)). Details: recombinant PREPL, fluorescence polarization activity-based probe; at 5.96 µM; stronger effect = higher value.
Prolyl endopeptidase-like (Homo sapiens), sequence (Q4J6C6 whole entry, looked up): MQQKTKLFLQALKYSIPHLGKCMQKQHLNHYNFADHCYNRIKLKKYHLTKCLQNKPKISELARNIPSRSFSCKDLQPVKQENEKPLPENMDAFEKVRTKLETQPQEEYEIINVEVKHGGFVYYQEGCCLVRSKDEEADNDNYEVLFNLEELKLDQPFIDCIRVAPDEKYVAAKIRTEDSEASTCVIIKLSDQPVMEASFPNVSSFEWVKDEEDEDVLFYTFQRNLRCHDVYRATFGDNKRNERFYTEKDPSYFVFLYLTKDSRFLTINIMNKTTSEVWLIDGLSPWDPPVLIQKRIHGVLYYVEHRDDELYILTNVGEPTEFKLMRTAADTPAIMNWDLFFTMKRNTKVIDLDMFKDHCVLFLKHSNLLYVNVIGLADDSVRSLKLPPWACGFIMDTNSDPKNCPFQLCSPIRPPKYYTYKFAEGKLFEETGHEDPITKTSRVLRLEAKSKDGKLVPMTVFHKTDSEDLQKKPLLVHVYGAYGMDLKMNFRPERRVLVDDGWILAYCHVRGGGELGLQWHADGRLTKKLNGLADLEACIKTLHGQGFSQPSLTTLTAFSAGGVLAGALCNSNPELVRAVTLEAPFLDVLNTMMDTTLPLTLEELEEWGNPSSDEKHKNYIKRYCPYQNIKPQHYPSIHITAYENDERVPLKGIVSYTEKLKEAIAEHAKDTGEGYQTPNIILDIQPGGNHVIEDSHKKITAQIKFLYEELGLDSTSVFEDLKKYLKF

Compound | inhibition
O=C(Nc1cccc(S(=O)(=O)N2CCOCC2)c1)C12CC3CC(CC(C3)C1)C2 | 12.3% (inactive)
COc1ccc(CCNC(=O)CN(c2ccccc2)S(C)(=O)=O)cc1 | 11.1% (inactive)
O=S(=O)(NCC1CC1)c1ccc(F)c(Cl)c1 | -5.91% (inactive)
Cc1ccc(Cn2c(SCC(=O)N/N=C/c3ccccc3OCC(=O)O)nc3ccccc32)cc1 | -29% (inactive)
O=c1oc(-c2ccccc2NS(=O)(=O)c2ccc(Cl)cc2)nc2ccccc12 | 6.42% (inactive)
CCCNCc1cc(OCC)c(OCC(=O)Nc2ccccc2)cc1Br | -9.46% (inactive)
CCC(CO)Oc1cc(NC(=O)c2cccc3ccccc23)c2ncn(C(C)C)c2c1 (stereo not drawn) | 18.7% (inactive)
Cc1ccc(C23CC4CC(CC(C(=O)NCC(=O)O)(C4)C2)C3)cc1 | 5.03% (inactive)
c1ccc2c(NCC3CCCO3)nc(-c3ccncc3)nc2c1 (stereo not drawn) | 5.66% (inactive)
O=C(C1CCCN(S(=O)(=O)c2ccc([N+](=O)[O-])cc2)C1)N1CCCCC1 (stereo not drawn) | 3.89% (inactive)
COC(=O)[C@H]1[C@H]2C[C@H]3c4[nH]c5ccccc5c4CCN3C[C@@H]2CC[C@@H]1O | 16.7% (inactive) and 45.8% (active)
CCOC(=O)N1CCN(S(=O)(=O)c2ccc(-n3cnnn3)cc2)CC1 | -0.87% (inactive)
COCCNC(=O)Nc1ccc2nc(-c3ccco3)c(-c3ccco3)nc2c1 | 39.5% (inactive)
CC1(C)CC[C@@]2(C(=O)O)C(C1)C1=CCC3[C@@]4(C)CC[C@H](O)C(C)(C)C4CC[C@@]3(C)[C@]1(C)C[C@H]2O (stereo partly drawn) | 21.2% (inactive)
COC(=O)COc1ccc(S(=O)(=O)Nc2ccc(NC(C)=O)cc2)cc1 | 3.49% (inactive)
CC1CCN(C2=NC(=O)/C(=C/c3ccc(O)cc3)S2)CC1 | 12.1% (inactive)
Oc1ccc2ccccc2c1N=Nc1nccs1 | 50.7% (active)

Compound | inhibition
COc1ccc(/C=C(\NC(=O)c2ccc(OCC(C)C)cc2)C(=O)OCc2ccco2)cc1 | -0.54% (inactive)
CCN1C(=O)c2cccc3c(N)ccc1c23 | 45.6% (active)
C[C@H](NC(=O)c1ccccc1)C(=O)OCC(=O)c1c[nH]c2ccccc12 | -2.69% (inactive)
CCN(CC)c1ccc2cc(C(N)=O)/c(=N\NC(=O)c3ccncc3)oc2c1 | 48.4% (active)
COc1ccc(C(=O)C2CCCN(C(=O)c3cnsn3)C2)c(C)c1 (stereo not drawn) | 13.4% (inactive)
O=C1N[C@@H](c2ccccc2)COC(=O)[C@H](Cc2ccc(F)cc2)C/C=C\C[C@@H]1CC(=O)N(CCO)Cc1ccccc1 | 36% (inactive)
CC(OC(=O)/C=C/c1ccccc1)C(=O)NC1CCCCC1C (stereo not drawn) | -7.55% (inactive)
CCN(CC(=O)Nc1c(F)cccc1F)C(=O)c1cnc(C)cn1 | 3.72% (inactive)
Cc1ccccc1OCC(=O)Nc1ccc(N2CCN(C(=O)C(C)C)CC2)c(Cl)c1 | 49.4% (active)
COc1ccc(C(=O)COC(=O)c2ccc([N+](=O)[O-])s2)cc1OC | 34.6% (inactive)
Cc1ccc(C(=O)NNC(=O)CSc2nnc3ccccn23)cc1 | -1.75% (inactive)
CCN(CC)CCn1c2c(c(SCC(=O)Nc3ccc(C(C)C)cc3)nc1=O)CCC2 | 23.1% (inactive)
Cc1ccc(S(=O)(=O)c2nc(-c3cccs3)oc2NCc2cccnc2)cc1 | 8.75% (inactive)
CC1CCN(C(=O)c2ccc3c(c2)NC(=O)CN3)CC1 | 57.5% (active)
CCN(CC)CC(=O)Nc1sc2c(c1C(=O)c1ccccc1C)CCC2 | 5.23% (inactive)
CC(C)n1c(CN2CCN(Cc3ccccc3)CC2)nc2ccccc21 | -13.9% (inactive)

From PubChem BioAssay AID2751 (The Scripps Research Institute Molecular Screening Center, 2010)
